Assay results: the supplement of paper PMC6124720
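Also: biolog Phenotype Microarray plates PM21–25, OD595 followed daily over 11 days, growth curves converted to index, mean of two independent experiments.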

Each compound was assayed on Pseudogymnoascus destructans 20631-21 (assay: growth activity index (DuctApe, 0 = no growth, 9 = maximal growth) (index 0-9); higher = more fungal growth (less inhibition), active = 0 or less; extreme values may be limits of the assay). Conditions: concentration level (1-4, increasing; Biolog proprietary): 4; temperature: 13 °C; YPD.
In the case of `[Cl][Cu][Cl]` [Cupric chloride] (Biolog plate: PM23), the growth activity index was 6 (inactive). `[I-].[K+]` [Potassium iodide] (Biolog plate: PM22) was tested, and the growth activity index was 0 (active). With `CN(C)C(=O)/N=N/C(=O)N(C)C` [Diamide] (Biolog plate: PM21) the growth activity index was 0 (active). In the case of `NC(N)=O` [Urea hydrogen peroxide] (Biolog plate: PM22), the growth activity index was 4.33 (inactive). `[F-].[Na+]` [Sodium Fluoride] (Biolog plate: PM24) was tested, and the growth activity index was 4.67 (inactive).
